Bioassay records deposited in PubChem BioAssay by National Center for Advancing Translational Sciences (NCATS).
RORg inh – blocks mouse ROR gamma transcriptional activity; P51450; Drosophila S2 Gal4-RORgamma UAS-luciferase reporter, 20 h; Potency, µM (doses to about 53.6 µM), usual class: inhibitors; 310,000 tested, 5.4% active; AID 2551; further: nearly all actives have a fitted effect of over 60% in size
Target sequence (P51450 whole entry, looked up, the tested form may be a part): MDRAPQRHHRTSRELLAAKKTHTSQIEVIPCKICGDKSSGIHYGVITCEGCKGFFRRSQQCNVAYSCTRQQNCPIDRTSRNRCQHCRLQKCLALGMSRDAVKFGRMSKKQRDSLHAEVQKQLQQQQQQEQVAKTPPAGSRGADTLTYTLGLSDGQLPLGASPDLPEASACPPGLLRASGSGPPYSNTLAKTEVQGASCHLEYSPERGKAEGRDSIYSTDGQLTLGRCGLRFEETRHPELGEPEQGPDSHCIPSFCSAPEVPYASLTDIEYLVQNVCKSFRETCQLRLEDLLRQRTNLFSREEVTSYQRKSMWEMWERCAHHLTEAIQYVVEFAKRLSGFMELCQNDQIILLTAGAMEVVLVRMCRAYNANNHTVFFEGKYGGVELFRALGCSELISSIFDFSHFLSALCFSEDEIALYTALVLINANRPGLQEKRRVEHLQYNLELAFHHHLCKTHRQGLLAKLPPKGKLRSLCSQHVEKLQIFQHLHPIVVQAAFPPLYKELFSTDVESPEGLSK
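Drosophila S2 cells stably expressing Gal4-DBD/mouse RORγ fusion under metallothionein promoter plus UAS-luciferase; compound 1 h, then 700 uM CuSO4 induction for 20 h at ambient temperature; inhibition read as reduced luminescence.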
LDHA inh – LDHA (human) enzyme inhibition; P00338; purified LDHA, NADH/diaphorase-resazurin fluorescence; active compounds read low; activity change, % (values are at about 110 or 230 µM); 480,000 tested, 0.15% active; AID 1347041; in the data active means activity change below about -30%; inconclusive means mostly about -25% to -30%
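LDH5 2 nM; NADH 0.06 mM, pyruvate 0.2 mM; 200 mM Tris pH 7.4, EDTA, Tween-20; 5 min RT. Detection: diaphorase 0.133 mg/mL + resazurin 37 µM, fluorescence ex540/em590 at 0 and 20 min; normalized to enzyme-free and DMSO wells.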
DT40 TDP1 no CPT – qHTS for Inhibitors of human tyrosyl-DNA phosphodiesterase 1 (TDP1): qHTS in cells in absence of CPT | 420,000 tested, 15% active | DT40 Tdp1-/- hTDP1 cells, no CPT, ATP luminescence, 48 h | Potency, µM (doses to about 46.2 µM), most hits filed as inhibitors | AID 686978, 2013; further: nearly all actives have a fitted effect of over 55% in size
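Stably hTDP1-transfected Tdp1-null chicken DT40 cells were treated with library compounds minus camptothecin and grown for at least 48 hr at 37 °C, after which cellular ATP was quantified by luminescence.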
VP16 counter – inhibits Gal4-VP16 luciferase reporter, ROR gamma counter-screen; 310,000 tested, 3.5% active; Potency, µM (top dose mostly 53.6 µM), usual class: inhibitors; AID 2546; Drosophila S2 Gal4-VP16 UAS-luciferase, luminescence, 20 h;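 further: Gal4-VP16 expression switched on by copper sulfate through the metallothionein promoter; nearly all actives have a fitted effect of over 50% in size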
IL1B secr inh – blocks inflammasome-driven IL-1 beta release; activity change, % at 57.5 µM; 360,000 tested, 4.7% active; THP-1 LPS/ATP IL-1B secretion, AlphaLISA, 16 h; active compounds read low; in the data active means activity change below about -50%; inconclusive means mostly about -30% to -49%
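THP-1 cells pretreated 1 hr with compounds (up to 57.5 uM final), then stimulated with LPS (250 ng/mL final) plus ATP (1.25 mM final); secreted IL-1B measured by AlphaLISA after 16 hr, decreased signal indicating inhibition.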
DT40 TDP1 CPT – DT40-hTDP1 cell growth loss with CPT; chicken DT40 Tdp1-/-;hTDP1 cells + 20 nM CPT, ATP luminescence, 48 h; 420,000 tested, 12% active; AID 686979; Potency, µM (highest dose often 46.2 µM), most hits filed as inhibitors; further: nearly all actives have a fitted effect of over 55% in size
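Cell growth measured by CellTiter-Glo luminescence after a minimum 48 h, 37 C compound exposure with 20 nM CPT in Tdp1-knockout DT40 cells stably expressing hTDP1, seeded 400/well; qHTS titration format.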
Hits are given with their value; n = inactive; u = inconclusive; x = no result given; [ ] = dose if it differs, or a comment. This is a sample that favours compounds with a hit; in the whole collection about 18% have one here. Unless noted, the call rests on the fitted dose curve; in most records, active means well fitted curve in the direction sought with a large enough effect; inconclusive means small, poorly fitted or top-dose-only effect, or another doubt; inactive means no such curve, though single readings can be large; an effect the other way counts as inactive or inconclusive.

SMILES	RORg inh	LDHA inh	DT40 TDP1 no CPT	VP16 counter	IL1B secr inh	DT40 TDP1 CPT
COc1cccc(C(=O)Nc2cccc(NC(=O)c3ccccc3Cl)c2)c1	u	n	u	n	u	u
CCOCCCNC(=S)NCCNc1nc2ccc(C)cc2cc1C#N	u	n	u	n	n	u
CCC(C)C(NC(=O)C1CCC(C)CC1)C(=O)NCCCN1CCCCC1CC (stereo not drawn)	n	n	n	n	-63.5	n
CCC(C)Cc1c(C)sc2nc(CNc3ccccc3)[nH]c(=O)c12 (stereo not drawn)	x	n	x	x	x	x
COc1ccc(C(C)(NC(C)=O)c2nc(-c3cccc(C(F)(F)F)c3)cs2)cc1 (stereo not drawn)	x	n	u	x	n	u
CC1CS(=O)(=O)N(c2ccc(S(=O)(=O)NCc3ccc(Cl)cc3)cc2)C1=O (stereo not drawn)	x	n	x	x	x	x
O=c1c2cc3c(cc2nc(SCc2nc(-c4ccccc4Cl)no2)n1Cc1ccco1)OCO3	x	n	x	x	x	x
Cc1cccn2cc(CSc3ncnc4ccccc34)nc12	x	n	x	x	x	x
CN(C)CCNC(C(=O)Nc1cccc(C(F)(F)F)c1)c1ccccc1 (stereo not drawn)	n	-37	n	n	n	n
C=CCNC(=O)/C(C#N)=C/c1c(N(Cc2ccccc2)Cc2ccccc2)nc2ccccn2c1=O	n	n	u	n	-53.1	u
COc1ccc(C(=O)CCN2CCN(c3ccccc3OC)CC2)cc1	n	n	5.2µM	2.8µM	u	3.7µM
O=C(Nc1cccc(NC(=O)c2cccs2)c1)c1ccc(Br)o1	n	n	21µM	n	n	n
CCOc1ccc(CNC(=O)c2ccc(Sc3ccc(C)cc3)c(NC(C)=O)c2)cc1	n	n	20.6µM	n	n	u
Cc1cc(Cl)c(S(=O)(=O)N2CCN(c3ccc(F)cc3)CC2)cc1OCC(=O)NC1CCCCC1	n	n	8.2µM	n	-75	12µM
CC(OC(=O)c1ccc(C#N)cc1)C(=O)NC(C)C1CC2CCC1C2 (stereo not drawn)	x	n	x	x	x	x
C=CC[C@H](CC(=O)N(CCO)Cc1ccccc1)C(=O)N[C@H](COC(=O)[C@H](CC=C)CC(=O)OC(C)(C)C)Cc1ccccc1	x	n	21µM	x	n	23µM
O=C(Nc1ccccc1)O/N=C(\c1ccccc1)c1ccccn1	11µM	n	n	n	n	n
CC(C)C(NC(=O)c1ccco1)C(=O)OCc1cc([N+](=O)[O-])cc2c1OCOC2 (stereo not drawn)	n	n	u	n[10 µM]	n	u
O=C(NC1CCCCCCC1)c1cc(-c2ccccn2)nc2ccccc12	n	n	18.4µM	n	n	u
CCC(C(=O)Nc1ccc(N(C)C)cc1)n1cnc2ccccc2c1=O (stereo not drawn)	x	n	x	x	x	x
CCc1noc2ncnc(N3CCCC(C(=O)NCCc4ccc(SC)cc4)C3)c12 (stereo not drawn)	x	n	x	x	x	x
Cc1ccccc1CNC(=O)CCSCc1cnn(-c2ccccc2)c1-n1cccc1	x	n	16.4µM	x	x	u
CCOC1=C2[C@@H](CN(S(=O)(=O)c3ccc(C)cc3)[C@H]2c2ccccc2Cl)[C@H]2C(=O)N(Cc3ccccc3)C(=O)[C@H]2C1	x	n	14.6µM	x	n	18.4µM
Cc1ccc(S(=O)(=O)N2CCC(=O)N(C(COCc3ccc(C(F)(F)F)cc3)C(C)C)CC2)cc1 (stereo not drawn)	u	n	12µM	n	n	16µM
Cn1c(=O)[nH]c(=O)c2c1nc(Br)n2CCCSc1nc2ccccc2o1	n	n	26µM	n	n	u
SMILES	RORg inh	LDHA inh	DT40 TDP1 no CPT	VP16 counter	IL1B secr inh	DT40 TDP1 CPT
O=C(N/C(=C/c1cccc(Br)c1)c1nc(=S)[nH][nH]1)c1ccccc1	n	n	u	u	-100	u
CN(c1ccccc1)S(=O)(=O)c1ccc(C(=O)Nc2nnc(C3=COCCO3)o2)cc1	1.1µM	n	u	4.5µM	n	u
CCc1nc2ccc(C(=O)N(C)CCCN(C)C)cn2c1N(C)CCCc1ccccc1	x	n	u	x	n	u
S=C(NCCc1ccccc1)N/N=C/c1ccc(Cl)cc1	u	n	u	u	n	u
CN(C)c1ccc(C=Nc2cccc3ccccc23)cc1	x	n	x	x	x	x
COc1ccc(Br)cc1C(=O)NC(=S)Nc1ccc(CN2CCOCC2)cc1	u	n	13µM	u	-68	18µM
